# PubChem BioAssay (NCATS)
# Several values for one entry are separate records, joined by “and”; a condition that tells them apart may be missing. Equal values may be shown once. Results filed as inconclusive are left out. Activity calls are given as the source filed them. Unless noted, calls come from the whole dose curve; as a rule, active = well fitted curve in the direction sought with a large enough effect; inconclusive = small, poorly fitted or top-dose-only effect, or another doubt; inactive = no such curve, though single readings can be large; an effect the other way counts as inactive or inconclusive.
# Columns and labels:
# [1] = qHTS Assay for Lipid Storage Modulators (AID 1519; calls by dose curve; for activity change, negative = inhibition: % is set by controls: 0 for no effect and ±100 for the full control effect); settings: Drosophila S3 cells, BODIPY lipid droplet/cell ratio, laser cytometry, cells loaded with oleic acid
# In short: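 Cells seeded at 5,000 per well were treated with compounds over a concentration series and loaded with oleic acid (400 uM, as added). Lipid droplet fluorescence (488 nm excitation, 500-530 nm channel) was read by laser-scanning cytometry and normalized to 20 uM Triacsin C.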
# [2] = biological target: DNA repair nuclease/redox regulator APEX1 (Homo sapiens) (UniProt P27695); experiment: qHTS Validation Assay for Inhibitors of the Human Apurinic/apyrimidinic Endonuclease 1 (APE1) (AID 1705; note: potency is the fitted concentration of half-maximal effect;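 for activity change, negative = inhibition: TAMRA fluorescence gain over two minutes as APE1 cuts a quenched THF abasic duplex; % is set by controls: 0 for no effect and ±100 for the full control effect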); settings: purified APE1 endonuclease activity, fluorescence, titration; series mostly up to 57.1 µM
# In short: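 Activity read as rising fluorescence (598 nm emission, 525 nm excitation) from incision of a TAMRA/BHQ-2 duplex carrying a THF abasic site (50 nM). Compound and enzyme sat 15 min at RT before substrate start; signal change between first and third 60-s reads.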
# [3] = Counterscreen for APE1 Inhibitors: Fluorescent Dye Displacement Validation Assay (AID 1707); settings: fluorescent dye displacement from DNA; series mostly up to 57.1 µM;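 note: plate controls were ThO with dsDNA and no compound for no effect and ThO without dsDNA for full effect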
# In short: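 Reaction mixture of 250 nM Thiazole Orange and 50 nM double-stranded abasic-site DNA was dispensed, compounds were pin-transferred, and fluorescence was read at endpoint (480 nm ex, 540 nm em). Reduced fluorescence indicated dye displacement by DNA binding.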
# [4] = qHTS for differential inhibitors of proliferation of Plasmodium falciparum line 7G8 (AID 1815); settings: Plasmodium falciparum 7G8 proliferation inhibition; series mostly up to 28.7 µM;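 note: parasite growth measured after three days of incubation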; note: potency is the fitted concentration of half-maximal effect;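 for activity change, negative = inhibition: plate controls were vehicle wells for no effect and reference inhibitor wells for full effect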
# [5] = qHTS for differential inhibitors of proliferation of Plasmodium falciparum line GB4 (AID 1816); settings: Potency: Plasmodium falciparum GB4 proliferation inhibition; series mostly up to 28.7 µM;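 note: parasite growth measured after 72 h incubation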; note: potency is the fitted concentration of half-maximal effect;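 for activity change, negative = inhibition: 0% = vehicle DMSO and -100% = reference inhibitor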
# [6] = qHTS for differential inhibitors of proliferation of Plasmodium falciparum line 3D7 (AID 1876); note: potency is the fitted concentration of half-maximal effect; settings: P. falciparum 3D7 proliferation inhibition; series mostly up to 28.7 µM
# [7] = Cell Viability - LYMP1-002 - Assay at 40 hr (AID 994); settings: LYMP1-002 lymphoblastoid cell viability; series mostly up to 92.2 µM; note: nearly all actives have a fitted effect of over 60% in size; note: potency is the fitted concentration of half-maximal effect
# In short: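 qHTS cytotoxicity; 2500 cells/well, 5 hr 37 C settle, compound 40 hr 37 C. CellTiter-Glo, 30 min RT, luminescence (ATP). Concentration-response, Hill fit → AC50. Pos. ctrl tetraoctylammonium bromide.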
# [8] = Validation of Assay for Modulators of Lamin A Splicing (AID 1459; active = well fitted curve in the direction sought with a large enough effect in the signal ratio; the % refers to the signal ratio;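 note: cells exposed to compound for two days before reading; 0% is about no effect; ratio rise marks activators and ratio drop marks inhibitors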); settings: Lamin A splicing dual RFP/GFP fluorescence reporter; series mostly up to 9.22 µM
# In short: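 Splicing correction read as GFP (500-530 nm) over DsRed2 (575-640 nm) object intensity after 48 h compound exposure of reporter HeLa S3 clones (600 cells/well, 2% FBS medium); ancitabine and cycloheximide titrations, 0.5% DMSO as vehicle.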
# [9] = biological target: Alpha-galactosidase (Coffea arabica) (UniProt Q42656); experiment: Counterscreen for Glucocerebrosidase Inhibitors: qHTS Assay for Coffee Bean alpha-Galactosidase at pH 5.9 (AID 998); settings: coffee bean alpha-galactosidase enzyme assay; series mostly up to 76.9 µM;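 note: plate controls were uninhibited enzyme for no effect and no-enzyme basal signal for full effect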
# In short: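 Enzyme 2 nM + cpd (0.7 nM–77 uM titration) + 4-MU-alpha-Gal 80 uM, pH 5.9 citrate/Tween-20, RT 20 min, NaOH/glycine stop pH 10, fluor 365/440. Normalized to no-enzyme and full-activity controls; Hill-fit AC50.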
# [10] = biological target: alpha-glucosidase (Oryza sativa, rice) (UniProt Q653V4); experiment: Counterscreen for Glucocerebrosidase Inhibitors: qHTS Assay for Rice alpha-Glucosidase at pH 5.0 (AID 997); settings: rice alpha-glucosidase enzyme activity; series mostly up to 76.9 µM;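 note: 0% = full activity with enzyme and -100% = basal without enzyme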
# In short: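 Endpoint fluorogenic assay at pH 5.0: compounds (0.7 nM to 77 uM) titrated against 4 nM rice enzyme and 400 uM 4-MU-alpha-glucoside for 20 min at room temperature; NaOH/glycine stop, read ex 365/em 440 nm, Hill-fitted AC50.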
# [11] = measured here: cell count channel max response
# [12] = measured here: lipid channel max response
# Chain of DNA repair nuclease/redox regulator APEX1 (Homo sapiens) (P27695 whole entry, looked up): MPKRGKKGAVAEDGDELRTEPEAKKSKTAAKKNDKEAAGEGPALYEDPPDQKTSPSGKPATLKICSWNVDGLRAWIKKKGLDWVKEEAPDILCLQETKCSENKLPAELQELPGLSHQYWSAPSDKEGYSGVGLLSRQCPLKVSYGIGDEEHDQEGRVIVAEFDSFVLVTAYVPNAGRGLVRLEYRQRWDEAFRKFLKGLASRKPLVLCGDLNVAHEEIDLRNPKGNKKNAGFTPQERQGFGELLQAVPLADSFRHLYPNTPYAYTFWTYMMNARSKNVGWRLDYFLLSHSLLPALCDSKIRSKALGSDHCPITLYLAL
# Chain of Alpha-galactosidase (Coffea arabica) (Q42656 whole entry, looked up): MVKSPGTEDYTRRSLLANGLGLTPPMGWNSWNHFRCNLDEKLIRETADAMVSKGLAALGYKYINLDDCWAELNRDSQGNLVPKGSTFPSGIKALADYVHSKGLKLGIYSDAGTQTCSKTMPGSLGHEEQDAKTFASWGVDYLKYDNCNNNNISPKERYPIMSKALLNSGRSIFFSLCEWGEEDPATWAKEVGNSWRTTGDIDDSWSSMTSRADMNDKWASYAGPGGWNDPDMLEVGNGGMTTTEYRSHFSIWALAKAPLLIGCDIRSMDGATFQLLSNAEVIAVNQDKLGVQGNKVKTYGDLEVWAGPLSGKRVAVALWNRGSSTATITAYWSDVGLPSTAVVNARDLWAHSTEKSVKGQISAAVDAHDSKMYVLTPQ
smiles,measurement,setting,value
C=C(C)[C@H]1CN[C@H](C(=O)O)[C@H]1CC(=O)O,"activity change, negative = inhibition",[1]; at 57.5 µM (top of the series),0.0201% (inactive)
same,max response,[1]; [11],-9.16%
same,max response,[1]; [12],-9.1%
same,Potency,[2],inactive
same,outcome,[3],inactive
same,Potency,[4],inactive
same,Potency,[5],inactive
same,Potency,[6],inactive
COc1cc(OC)c(OC)cc1C=O,Potency,[7],inactive
same,"activity change, negative = inhibition",[1]; at 57.5 µM (top of the series),10.2% (inactive)
same,max response,[1]; [11],14.2%
same,max response,[1]; [12],28.2%
O=C1c2ccccc2C(=O)c2ccccc21,"activity change, negative = inhibition",[1]; at 57.5 µM (top of the series),11.7% (inactive)
same,max response,[1]; [11],14.4%
same,max response,[1]; [12],29.4%
CCC1(c2ccc(N)cc2)CCC(=O)NC1=O (stereo unspecified),outcome,[8],inactive
same,Potency,[2],inactive
same,outcome,[3],inactive
same,Potency,[4],inactive
same,Potency,[5],inactive
same,Potency,[6],inactive
COc1ccc2c(c1)C13CCCC[C@@H]1C(C2)N(C)CC3 (stereo partly specified),"activity change, negative = inhibition",[1]; at 25.7 µM (top of the series),-0.828% (inactive)
same,max response,[1]; [11],-8.06%
same,max response,[1]; [12],-9.19%
CC(=O)N1CCN(c2ccc(OC[C@H]3CO[C@](Cn4ccnc4)(c4ccc(Cl)cc4Cl)O3)cc2)CC1,outcome,[9],inactive
same,Potency,[4],11.2 µM (active)
same,Potency,[5],7.94 µM (active)
same,Potency,[6],7.08 µM (active)
O=C(O)CCCc1ccc(N(CCCl)CCCl)cc1,Potency,[7],25.1 µM (active)
same,outcome,[10],inactive
same,outcome,[9],inactive
same,"activity change, negative = inhibition",[1]; at 25.7 µM (top of the series),2.25% (inactive)
same,"activity change, negative = inhibition",[1]; at 57.5 µM (top of the series),2.66% (inactive)
same,max response,[1]; [11],-7.28% and 5.28%
same,max response,[1]; [12],-5.54% and 10.7%
same,Potency,[2],inactive
same,outcome,[3],inactive
Cc1ncsc1CCCl,"activity change, negative = inhibition",[1]; at 57.5 µM (top of the series),4.7% (inactive)
same,max response,[1]; [11],0.112%
same,max response,[1]; [12],4.95%
CC(C)(C)NCC(O)c1ccccc1Cl (stereo unspecified),"activity change, negative = inhibition",[1]; at 57.5 µM (top of the series),6.93% (inactive) and 0.29% (inactive)
same,max response,[1]; [11],-1.25% and 42.1%
same,max response,[1]; [12],8.8% and 40.7%
same,Potency,[2],inactive
same,outcome,[3],inactive
same,Potency,[4],5.62 µM (active)
same,Potency,[5],6.31 µM (active)
CCCCC/C=C\C/C=C\C/C=C\C/C=C\CCCC(=O)NCC(=O)O,outcome,[10],inactive
same,outcome,[9],inactive
same,outcome,[8],inactive
same,"activity change, negative = inhibition",[1]; at 57.5 µM (top of the series),-0.69% (inactive)
same,max response,[1]; [11],64.5%
same,max response,[1]; [12],63.6%
same,Potency,[2],28.2 µM (active)
same,outcome,[3],inactive
same,Potency,[4],14.1 µM (active)
same,Potency,[5],14.1 µM (active)
CC(C)NC(C)C,Potency,[7],inactive
COc1cc(-c2ccc(=O)[nH]n2)ccc1OC(F)F,outcome,[9],inactive
same,"activity change, negative = inhibition",[1]; at 25.7 µM (top of the series),-2.55% (inactive)
same,max response,[1]; [11],-17.6%
same,max response,[1]; [12],-17.5%
NC(=O)c1cc([N+](=O)[O-])cc([N+](=O)[O-])c1,"activity change, negative = inhibition",[1]; at 57.5 µM (top of the series),2.42% (inactive)
same,max response,[1]; [11],0.174%
same,max response,[1]; [12],7.25%
COc1c2c(cc3c1OCO3)CCN(C)C2,"activity change, negative = inhibition",[1]; at 25.7 µM (top of the series),1.64% (inactive)
same,max response,[1]; [11],2.73%
same,max response,[1]; [12],3.88%
NCCc1ccc(O)cc1,Potency,[7],inactive
same,outcome,[10],inactive
same,outcome,[9],inactive
same,outcome,[8],inactive
same,Potency,[2],inactive
same,outcome,[3],inactive
same,Potency,[4],inactive
same,Potency,[5],inactive
same,Potency,[6],inactive
c1ccc2c(c1)sc1ccccc12,"activity change, negative = inhibition",[1]; at 57.5 µM (top of the series),7.62% (inactive)
same,max response,[1]; [11],-5.03%
same,max response,[1]; [12],4.45%
CNC(C)(C)Cc1ccccc1,"activity change, negative = inhibition",[1]; at 25.7 µM (top of the series),-3.38% (inactive)
same,"activity change, negative = inhibition",[1]; at 57.5 µM (top of the series),12% (inactive)
same,max response,[1]; [11],-19% and 14.2%
same,max response,[1]; [12],-21.7% and 31.6%
CN1C(=O)CCS(=O)(=O)C1c1ccc(Cl)cc1 (stereo unspecified),"activity change, negative = inhibition",[1]; at 57.5 µM (top of the series),6.74% (inactive) and -0.559% (inactive)
same,max response,[1]; [11],18.4% and 40.6%
same,max response,[1]; [12],26.5% and 41.1%
same,outcome,[3],inactive
same,Potency,[4],inactive
same,Potency,[5],inactive
same,Potency,[6],inactive
